High-throughput results from PubChem BioAssay.
Rows were chosen to be rich in hits. Some 3.2% of all compounds tested hit in one or more screens of this group.
PrPC surface inh – cell surface PrPC inhibition, primary TR-FRET screen. 370,000 tested, 0.43% active. inhibition, % at 13.8 µM. P04156. AID 720596. TR-FRET read-out; in the data active = inhibition above about 24%
GDH-TPI counter – GDH-TPI coupled enzyme inhibition counter-screen; AID 588335; inhibition, % at 4.8 µM; 360,000 tested, 1.2% active; GDH-TPI coupled enzyme counterscreen, NADH absorbance; in the data active = inhibition above about 30%
TcdB GH inh – TcdB glycohydrolase inhibition; TcdB glycohydrolase enzymatic assay, plate reader; P18177; inhibition, % at 9.99 µM; 350,000 tested, 0.24% active; in the data active = inhibition above about 10%
Y pestis TopoI – blocks Yersinia pestis topoisomerase I activity; 360,000 tested, 0.064% active; Y. pestis Topo-I cleavage product accumulation, plate reader; AID 504884; activity, % at 10 µM; in the data active = activity above about 50%, passing the limit was not always enough
Mtb FBA inh – inhibitors of M. tuberculosis fructose-bisphosphate aldolase | P9WQA3 | purified M. tuberculosis FBA, fluorescence read-out | inhibition, % at 1 µM | 360,000 tested, 2.3% active | AID 588726; in the data active = inhibition above about 27%
PrPC TRFRET cf – confirmation of inhibitors of cell surface human prion protein. cell surface PrPC level, TR-FRET. shares compounds with PrPC surface inh. inhibition, % at 13.8 µM. 1,500 tested, 65% active. AID 743200; in the data active = inhibition above about 25%
LD9 tox – LD9 cell cytotoxicity, PrPc inhibitor counter-screen | LD9 cells cytotoxicity, luminescence viability | shares compounds with PrPC surface inh | AID 743201 | 1,500 tested, 29% active | inhibition, % at 13.8 µM; in the data active = inhibition above about 9.5%
A number is an active result; . = inactive; / = no result shown.

SMILES | PrPC surface inh | GDH-TPI counter | TcdB GH inh | Y pestis TopoI | Mtb FBA inh | PrPC TRFRET cf | LD9 tox
C[C@@H]1CCCCO[C@@H](CN(C)C(=O)Nc2ccc(C(F)(F)F)cc2)[C@H](C)CN([C@@H](C)CO)C(=O)c2cc(NS(=O)(=O)c3ccccc3)ccc2O1 | / | / | . | / | / | / | /
C[C@H]1COc2c3ccc(I)cc3nn21 | 47.0 | / | / | / | / | 69.9 | .
O=C(C1=C(O)C(=O)N(CCN2CCOCC2)C1c1cccc(Br)c1)c1cc2ccccc2o1 (configuration not stated) | 75.4 | . | . | . | 134.1 | 129.7 | .
Cc1ccc(C2C(C#N)=C(N)SC(N)=C2C#N)cc1 | 90.8 | . | / | . | . | 86.5 | .
Cc1nc2ccccc2c2oc(C(=O)N3CCN(C4CCCCC4)CC3)cc12 | 26.4 | . | . | . | . | . | 14.7
C[C@@H]1CN([C@@H](C)CO)C(=O)Cc2cc(NS(=O)(=O)c3ccccc3)ccc2O[C@@H]1CN(C)Cc1ccc(C(=O)O)cc1 | / | / | . | / | / | / | /
COC(=O)C12OCC34C(CC5C(C)=C(O)C(=O)CC5(C)C3C(O)C1O)OC(=O)C(OC(=O)C=C(C)C)C24 (configuration not stated) | 99.7 | . | . | . | . | 100.8 | 34.8
COCC(=O)N(C)C[C@H]1Oc2cc(C#Cc3ccccc3)ccc2S(=O)(=O)N([C@H](C)CO)C[C@H]1C | / | / | . | / | / | / | /
COc1ccc([C@@]23Oc4cc(OC)cc(OC)c4[C@]2(O)[C@H](O)[C@H](C(=O)N(C)C)[C@H]3c2ccccc2)cc1 | 98.0 | . | . | . | . | 98.8 | 28.8
Cn1c2ccccc2c2cc(/C=N/NC(=O)c3ccccc3F)ccc21 | 47.3 | 47.0 | . | . | . | . | .
C[C@@H]1CN([C@@H](C)CO)C(=O)c2cc(NS(=O)(=O)c3cn(C)cn3)ccc2O[C@@H]1CN(C)Cc1ccccc1 | / | / | . | / | / | / | /
CC(NC(=O)CSc1ccc(S(=O)(=O)N2CCOCC2)cn1)c1ccc(Cl)cc1Cl (configuration not stated) | 26.7 | . | . | . | . | . | .
C=C1C(=O)[C@]23C[C@H]1CC[C@H]2[C@]1(C)CCC[C@@](C)(C(=O)OC)[C@H]1C[C@@H]3O | 60.4 | / | / | / | / | 71.2 | 96.0
C[C@H](CO)N1C[C@H](C)[C@H](CN(C)C(=O)C2CCCCC2)Oc2ncc(-c3cccc(F)c3)cc2C1=O | / | / | . | / | / | / | /
CN1C(=O)c2cc(NC(=O)C3CCOCC3)ccc2OC[C@H]2O[C@@H](CC(=O)NCC3CC3)CC[C@H]21 | / | / | . | / | / | / | /
N#CNC(=Nc1cccc(F)c1)SCc1ccccc1F | 25.8 | . | . | . | . | . | .
O=C(NN1CCOCC1)c1c(-c2ccccc2)sc2ccccc12 | . | . | . | . | . | / | /
COC(=O)c1ccc(NC(=O)c2nc(S(=O)(=O)Cc3cccc(C)c3)ncc2Cl)cc1 | 84.1 | . | . | . | . | 46.1 | 95.8
COC(=O)c1nnn(-c2ccc(F)c(Cl)c2)c1C(=O)OC | . | . | . | . | . | / | /
O=C(C[C@@H]1C[C@H]2c3cc(NC(=O)c4ccc5c(c4)OCO5)ccc3O[C@H]2[C@H](CO)O1)NCC(F)(F)F | / | / | . | / | / | / | /
Cn1c(=O)cc(OCCCC(=O)Nc2cc(-c3ccncc3)ccn2)c2ccccc21 | 27.5 | / | / | / | / | 34.6 | 13.4
CC[C@H]1CN2CCc3cc(OC)c(OC)cc3C2C[C@@H]1C[C@H]1NCCc2cc(OC)c(OC)cc21 (some centres not stated) | 91.7 | . | . | . | . | 97.8 | 49.9
O=S(=O)(Nc1ccncc1)c1cc(Cl)c(Cl)cc1Cl | 43.4 | . | . | . | . | . | .
Cn1c(=O)cc(OCCCC(=O)Nc2cc(C(F)(F)F)ccn2)c2ccccc21 | 29.2 | / | / | / | / | 41.6 | 11.2
O=C1N(CC(=O)N2CCc3ccccc32)CCN1Cc1ccc(Cl)cc1 | 45.7 | . | / | . | . | . | .
SMILES | PrPC surface inh | GDH-TPI counter | TcdB GH inh | Y pestis TopoI | Mtb FBA inh | PrPC TRFRET cf | LD9 tox
CCS(=O)(=O)c1ncc(Cl)c(C(=O)Nc2ccc(S(=O)(=O)N3CCC(C)CC3)cc2)n1 | 79.0 | . | . | . | . | 38.1 | 99.6
COC(=O)CCCCCc1ccc(C(C)=O)s1 | 62.5 | . | / | . | . | 77.0 | .
CN(CC(=O)Nc1ccccc1C(F)(F)F)C(=O)c1cc(-c2cccs2)nn1-c1ccccc1 | 24.5 | . | . | . | . | 49.1 | .
C=C(C)C(=O)Nc1cccc(C2=NOC3(C2)C[C@@H](C(N)=O)N(C(=O)[C@H]2CCC(=O)N2)C3)c1 (some centres not stated) | 49.9 | . | . | . | . | 38.2 | .
O=C(O)CSc1ccc2ccccc2n1 | 57.8 | . | / | . | . | 57.6 | .
Cc1ccc(CNC(=O)c2ccccc2NS(=O)(=O)c2ccc(Cl)nc2)cc1 | . | . | . | . | . | / | /
O=C(C[C@@H]1C=C[C@H](NC(=O)Nc2ccc3c(c2)OCO3)[C@@H](CO)O1)NCc1ccc2c(c1)OCO2 | / | / | . | / | / | / | /
C[C@@H]1CN([C@@H](C)CO)C(=O)c2cc(NC(=O)CCC(F)(F)F)ccc2O[C@@H]1CN(C)S(=O)(=O)c1cn(C)cn1 | / | / | . | / | / | / | /
N#Cc1cccc(C(c2nnnn2C2CCCC2)N2CCCCCC2)c1 (configuration not stated) | 41.1 | . | / | . | . | . | .
COC(=O)c1nnn(-c2ccc(Cl)c(Cl)c2)c1C(=O)OC | . | . | . | . | . | / | /
COC(=O)C12OCC34C(CC5C(C)=C(O)C(=O)CC5(C)C3C(O)C1O)OC(=O)C(OC(=O)/C=C(\C)C(C)C)C24 (configuration not stated) | 100.5 | . | . | . | . | 100.0 | 46.9
COc1ccc(S(=O)(=O)N[C@@H]2CC[C@@H](CC(=O)NCc3ccccc3F)O[C@H]2CO)cc1 | / | / | . | / | / | / | /
CCCc1c(-c2ccc(F)cc2F)ncn1Cc1cccc(-c2ccccc2)c1 | 29.9 | / | . | / | / | . | .
CC[C@@H](C)[C@H](NC(=O)OC(C)(C)C)c1nnc(S(=O)(=O)Cc2cc(C)ccc2C)o1 | . | . | / | . | . | / | /
O=C1N[C@@H](Cc2ccccc2)COCc2cn(nn2)CC[C@@H]1Cc1ccccc1 | / | / | . | / | / | / | /
C[C@H](O)C#Cc1ccc2c(c1)O[C@H](CN(C)Cc1ccccn1)[C@@H](C)CN([C@H](C)CO)S2(=O)=O | / | / | . | / | / | / | /
CCC1=C(CC2NCCc3ccccc32)CC2c3cc(OC)c(OC)cc3CCN2C1 (configuration not stated) | 76.4 | . | . | . | . | 82.7 | 27.9
COc1cc(OC)c2c(-c3cccc(-c4cccc(C)c4)c3)cc(=O)oc2c1 | . | . | . | . | . | / | /
CO[C@@H]1CN(C)C(=O)c2ccc(NC(=O)C3CCCCC3)cc2OC[C@H](C)N(C)C[C@@H]1C | / | / | . | / | / | / | /
Cc1ccccc1S(=O)(=O)N1CC[C@@H]2[C@@H](CO)Nc3ccc(-c4cccc(F)c4)cc3[C@@H]21 | / | / | . | / | / | / | /
CC(=O)OC[C@]12CCC(C)=C[C@H]1O[C@@H]1[C@H](O)[C@@H](OC(C)=O)[C@@]2(C)[C@]12CO2 | 88.2 | . | . | . | . | 99.1 | 58.6
O=C(COc1ccc2ccc(=O)oc2c1)OCc1ccccc1 | . | . | . | . | . | / | /
Cc1nc(Nc2nc(CSc3nc4ccccc4[nH]3)cc(=O)[nH]2)nc2ccccc12 | 33.8 | . | / | . | . | 45.6 | 20.4
Nc1ccc2nc(N3CCOCC3)sc2c1 | . | . | . | . | . | / | /
CN1CCN(C(=O)c2cc3c(c(-c4cccc(-c5ccc(C(=O)N(C)C)cc5)c4)n2)[C@H](CCO)N([S@@](=O)C(C)(C)C)C3)CC1 | / | / | . | / | / | / | /
CCOC(=O)C1(C(=O)OCC)COC(=O)C1CN1Cc2cc3ccccc3nc2C1 (configuration not stated) | . | . | . | . | . | / | /
